Assay outcomes (PubChem BioAssay)
Pf growth 48h = P. falciparum growth inhibition at 48 hours (one generation). P. falciparum luciferase growth in erythrocytes, 48 h. Potency, µM (top dose mostly 28.7 µM), most hits filed as inhibitors. 5.9% of 310,000 active
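Read-out is firefly luciferase luminescence from an integrated reporter in P. falciparum, so falling signal marks reduced parasite growth. Infected erythrocytes were at 2% hematocrit and 0.1% parasitemia (final) in Albumax-supplemented RPMI 1640.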
SARS PLP yeast = SARS-CoV PLP inhibition in yeast; S. cerevisiae expressing SARS-CoV PLpro, growth rescue; Potency, µM (series often up to 32.9 µM), usual class: activators; 0.19% of 330,000 active; AID 485353; calls by dose curve; also: nearly all actives have a fitted effect of over 55% in size
Pf growth 96h = P. falciparum growth inhibition at 96 hours; P. falciparum luciferase reporter growth, 96 h; Potency, µM (top dose mostly 28.7 µM), most hits filed as inhibitors; 6.9% of 320,000 active; AID 504834
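Plates of compound plus infected erythrocytes (2% hematocrit, 0.05% parasitemia final) incubate 96 hours, 37 C, 5% CO2. Detection reagent added; reduced luminescence from the parasites' luciferase reporter flags inhibition.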
AMA1-RON2 inh = inhibitors of Plasmodium falciparum AMA1-RON2 interaction. AlphaScreen AMA1-biotinylated RON2 peptide binding. Potency, µM (doses to about 58.2 µM), hits mostly inhibitors. 0.2% of 360,000 active. AID 720542; also: nearly all actives have a fitted effect of over 45% in size
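AMA1 (3D7) with his tag at 25 nM final met compounds first, then biotinylated RON2 peptide at 25 nM; detection used donor plus acceptor beads, 10 µg/mL apiece, read by AlphaScreen after 30 min at room temperature.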
A number is an active result; n = inactive; u = inconclusive; x = not tested or not shown; [ ] = remark or other dose. Shown are actives, neighbours in structure and some others; about 9.4% of the full set was active somewhere. Unless noted, calls follow the shape of the dose curve; as a rule, active = well fitted curve in the direction sought with a large enough effect; inconclusive = small, poorly fitted or top-dose-only effect, or another doubt; inactive = no such curve, though single readings can be large; an effect the other way counts as inactive or inconclusive.

SMILES	Pf growth 48h	SARS PLP yeast	Pf growth 96h	AMA1-RON2 inh
CCNc1nc(NCC)n2c(SCC(=O)Nc3ccccc3)nnc2n1	n	n	u	n
O=C(COC(=O)c1ccccc1C(=O)N1CCN(c2ccccc2)CC1)Nc1ccccc1	4.1µM	n	n	n
CN1CCN(c2c(F)cc3c(=O)c(C(=O)O)cn4c3c2SCC4)CC1	u	n	5.2µM	n
Cc1ccc(S(=O)(=O)NCC(c2ccco2)N2CCc3ccccc32)cc1 (stereo not drawn)	u	n	u	n
Cc1csc(N2CCN(c3cc4c(cc3Cl)nc(-c3ccncc3)n4CCCN3CCCC3)CC2)n1	u	n	3.7µM	n
O=C(Nc1ccc(Oc2cccnc2)cc1)C1CCN(Cc2cc(Cl)ccc2O)CC1	1.31µM	n	u	n
Cc1ccc(C(=O)Nc2ccc(S(=O)(=O)N3CCCC3)cc2)s1	u	n	13µM	n
CCOC(=O)N1CCN(CC(O)c2ccc3c(c2)CCN3)CC1 (stereo not drawn)	n	n	u	n
CS(=O)(=O)N(CC(=O)Nc1ccc(Br)cc1F)C1CCCCC1	n	n	u	n
c1ccc(-c2ccc(CN3C[C@@H]4C(c5ccccc5)C5(c6ccccc6)CC4(C5)[C@H]3c3ccccc3)cc2)cc1 (stereo partly drawn)	n	n	u	n
CCN(CC)C(=O)CC(c1ccc(N(C)C)cc1)c1c(OC)cc(OC)c2c(-c3ccccc3)cc(=O)oc12 (stereo not drawn)	3.7µM	n	2.1µM	22µM
COc1ncccc1C(=O)N1CCCC(C(=O)c2cc(F)ccc2F)C1 (stereo not drawn)	n	n	n	n
CN(C(=O)COC(=O)c1c2c(nc3ccccc13)CCCC2)c1c(N)n(Cc2ccccc2)c(=O)[nH]c1=O	13µM	n	8.3µM	n
CCC(C)N(C(=O)COc1ccc(-c2nnco2)cc1)C1CCS(=O)(=O)C1 (stereo not drawn)	n	n	u	n
Cc1ccc(S(=O)(=O)N2CCC(C(=O)N3CCC[C@H]3C(=O)NCC(C)C)CC2)cc1	u	n	n	n
CCOc1cc(/C=C2/SC(=O)N(CC(=O)N3CCc4ccccc4C3)C2=O)ccc1OCC(=O)O	u	n	u	n
CCO[C@@H]1OC(C(=O)N2CCN(Cc3ccc4c(c3)OCO4)CC2)=C[C@H](c2cn(C(C)=O)c3ccccc23)[C@H]1CCCO	1.3µM	n	4.1µM	n
CCc1ccc2[nH]c(=O)c(CN(CCN(CC)CC)C(=O)Nc3ccccc3OC)cc2c1	15µM	n	n	n
Cc1ccc(NC(=O)c2ccc3[nH]c(=O)c(=O)[nH]c3c2)nc1	n	n	n	n
Cc1ccc(S(=O)(=O)N2CCCCC2)cc1NC(=O)Cn1c(=O)cnc2ccccc21	n	n	u	n
Clc1ccccc1/C=C/c1nc(-c2ccccn2)no1	2.08µM	n	n	n
Cc1ccc2cccc(Oc3ncnc4scc(-c5ccc(Cl)cc5)c34)c2n1	u	n	10.4µM	n
N#CCOC(=O)[C@H](Cc1ccccc1)N1C(=O)c2ccccc2C1=O	n	n	n	n
COc1ccc(C(CC(=O)N2CCOCC2)c2c(OC)cc(OC)c3ccc(=O)oc23)cc1 (stereo not drawn)	u	n	u	n
COc1ccccc1Nc1nc(N)nc(CSc2nccc(C)n2)n1	n	n	0.93µM	n
SMILES	Pf growth 48h	SARS PLP yeast	Pf growth 96h	AMA1-RON2 inh
C[C@H](NC(=O)c1nc[nH]c1C(=O)N[C@@H](CCCCNC(=O)OC(C)(C)C)C(=O)OC(C)(C)C)C(=O)OC(C)(C)C	9.3µM	n	13µM	n
CCOC(=O)c1c(C)nn(Cc2ccccc2)c1N	n	n	5.2µM	n
O=C(NC1CCCCC1)C1CCC(=O)N(C2CC2)C1 (stereo not drawn)	n	n	n	n
COc1ccc(Nc2nnc(SCc3cc(=O)n4ccsc4n3)s2)cc1	u	n	u	n
Cc1ccc(Nc2nnns2)cc1	n	u	n	n
CC12C(=O)N(c3cccc(OC(=O)c4ccco4)c3)C(=O)C1C1c3ccccc3C2c2ccccc21 (stereo not drawn)	x	n	u	n
CC1C(=O)C(C)C(c2cc(Br)ccc2O)NC1c1cc(Br)ccc1O (stereo not drawn)	x	x	x	n
CN(C)c1ccc(Nc2nc(N)c([N+](=O)[O-])c(N3CCOCC3)n2)cc1	u	n	10µM	u
COc1ccc(C(=O)NCCn2cc(SCC(=O)NCC3CCCO3)c3ccccc32)cc1OC (stereo not drawn)	8.3µM	n	6.6µM	n
Cc1ccc(OCC(=O)Nc2ccc(S(=O)(=O)N(C)C3CCN(C)CC3)cc2)c(C)c1	12µM	n	u	n
